{
  "source": "PubChem BioAssay (NCATS)",
  "note": "Inconclusive results are not listed. A number with no mark means an inactive call. The source made the active and inactive calls. The call rests on the fitted dose curve; in most records, active means well fitted inhibition curve with a large enough effect; inconclusive means small, poorly fitted or top-dose-only effect; inactive means no such curve, though single readings can be large or run the other way. Residues, ends and D or L forms follow the SMILES beside them. *: point of attachment. Cbz = O=C(OCc1ccccc1)*",
  "data": [
    {"assay": "qHTS Screen of the MIPE 4.0 Collection Against Ewings Sarcoma (TC32) (AID 1259256); further: nearly all actives have a fitted effect of over 45% in size; further: potency means the concentration at half of the fitted maximal effect;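 on viability (percent of control): 100% = DMSO-treated cells and 0% = medium-only wells without cells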", "conditions": "TC32 Ewing sarcoma viability, CellTiter-Glo, 48 h; series mostly up to 45.8 µM; viability (percent of control): at the top concentration", "source_text": "There is a large unmet medical need for treatments for Ewing sarcoma, a pediatric sarcoma. We sought to identify compounds that inhibited Ewing sarcoma cells in vitro with the goal to then test promising drugs in two drug combinations in vitro to look for synergistic drug combinations. Promising combinations would then proceed to additional validation, including in vivo testing.\nUsing the NCATS developed oncology compound library called the Mechanism of Interrogation Plate (MIPE), four Ewing sarcoma cell lines were evaluated (TC32, TC71, RDES, EW8). Compounds, in a 12-point titration series, were incubated with cells for 48 hours and the read out was cell viability (CellTiter-Glo from Promega). These initial experiments were used to select appropriate concentrations of each single agent for subsequent two-drug matrix combinations such that the concentrations in the matrices would span both activity and non-activity.\nCells, in the log phase of growth, were seeded in 5 uL of RPMI plus 5% FBS, […] L-glutamine, 100 U/ml penicillin and 100 ug/ml streptomycin into 1536-well solid-bottom white tissue culture treated Greiner Bio One Plates (789173-F) using a MultiDrop Combi (Thermofisher Scientific) dispenser and a small sterile cassette. One column was media alone to be used as a :\"no cells\" control. The plates were then covered with sterilized stainless steel gasketed lids from Kalypsys. After allowing cells to attach for 4 hours, 23 nL of test compound or control (negative control DMSO and positive control 9.2 uM Bortezomib-final) were added from a 1536-well polypropylene compound source plate to each well using a 1536 head pin tool from Kalypsys. Cells were then incubated for 48 hours at 37C, 95% relative humidity and 5% CO2. After 48 hours, plates were removed from the incubator and 3 uL of CellTiter-Glo (Promega) was added using an Aurora Flying Reagent Dispenser Bioraptor. Plates were incubated at room temperature for 10 minutes prior to reading the luminescence on the Viewlux (PerkinElmer). The relative luciferase units are used to calculate the percent activity using the activity of DMSO in the cells and no cells columns for normalization of no inhibition and full inhibition respectively.", "values": [
      {"molecule": "Cc1cnc(NC(=O)Nc2cc(Br)c(C)cc2OC[C@@H]2CNCCO2)cn1", "Potency": "590 nM (active)"},
      {"molecule": "NC(=O)c1ncn([C@@H]2O[C@H](CO)[C@@H](O)[C@@H]2O)c1O", "viability (percent of control)": "132%"},
      {"molecule": "CS[C@H]1SC[C@@H]2C(=O)N(C)[C@H](C(C)C)C(=O)OC[C@H](NC(=O)c3cnc4ccccc4n3)C(=O)N[C@H](C)C(=O)N(C)[C@@H]1C(=O)N(C)[C@H](C(C)C)C(=O)OC[C@H](NC(=O)c1cnc3ccccc3n1)C(=O)N[C@H](C)C(=O)N2C", "Potency": "1.9 nM (active)"},
      {"molecule": "C=CC(=O)Nc1ccc2ncnc(Nc3ccc(OCc4cccc(F)c4)c(Cl)c3)c2c1", "Potency": "833 nM (active)"},
      {"molecule": "FC(F)c1nc2ccccc2n1-c1nc(N2CCOCC2)nc(N2CCOCC2)n1", "Potency": "118 nM (active)"},
      {"molecule": "CC(C)N1[N]C(=C2C=c3cc(O)ccc3=N2)c2c(N)ncnc21", "Potency": "209 nM (active)"},
      {"molecule": "CCC(C=C[C@@H]1OC(=O)C=C[C@H]1C)=C[C@H](C)CC=CC(C)=C[C@@H](C)C(=O)[C@@H](C)[C@H](O)[C@@H](C)CC(C)=CC(=O)O", "Potency": "13.9 nM (active)"},
      {"molecule": "CN1[C@H]2CC(OC(=O)[C@@H](CO)c3ccccc3)C[C@H]1[C@H]1O[C@H]12", "note": "(stereo not given in full)", "viability (percent of control)": "119% [at 23.2 µM]"},
      {"molecule": "COc1ccc(CCC(=O)c2c(O)cc(O[C@@H]3O[C@H](CO)[C@@H](O)[C@H](O)[C@@H]3O[C@@H]3O[C@@H](C)[C@H](O)[C@@H](O)[C@@H]3O)cc2O)cc1O", "Potency": "9350 nM (active)"},
      {"molecule": "O=C(Nc1ccc(Oc2ccnc3[nH]ccc23)c(F)c1)c1cccn(-c2ccc(F)cc2)c1=O", "viability (percent of control)": "141%"},
      {"molecule": "O=C1c2c(O)cccc2[C@@H]([C@@H]2O[C@H](CO)[C@@H](O)[C@H](O)[C@H]2O)c2cc(CO)cc(O)c21", "viability (percent of control)": "116%"},
      {"molecule": "C[C@H]1O[C@H](O[C@H]2[C@H](O)[C@@H](O)[C@@H](O[C@H]3[C@H](O)[C@@H](O)C(O)O[C@H]3CO)O[C@H]2CO)[C@H](O)[C@@H](O)[C@H]1N[C@H]1C=C(CO)[C@@H](O)[C@H](O)[C@@H]1O", "note": "(stereo not given in full)", "viability (percent of control)": "134%"},
      {"molecule": "O=c1[nH]c(=O)n([C@H]2C[C@@H](O)[C@@H](CO)O2)cc1C=CBr", "viability (percent of control)": "124%"},
      {"molecule": "O=c1c(O)c(-c2ccc(O)c(O)c2)oc2cc(O)ccc12", "Potency": "20900 nM (active)"},
      {"molecule": "CC(O)(C#Cc1ccc2c(c1)N(c1nc(N)ncc1Cl)CC2)c1nccs1", "note": "(stereo not given)", "Potency": "20900 nM (active)"},
      {"molecule": "Nc1ccc(C(=O)Nc2cccc(-c3nc(N4CCOCC4)c4oc5ncccc5c4n3)c2)cn1", "Potency": "16600 nM (active)"},
      {"molecule": "CC(C)C[C@@H](C=O)NC(=O)[C@H](CC(C)C)NC(=O)[C@H](CC(C)C)NC(=O)OCc1ccccc1", "note": "(Cbz-Leu-Leu-Leu-aldehyde)", "Potency": "372 nM (active)"},
      {"molecule": "OCCNC1CCCc2c1[nH]c1ccc(-c3ccccc3)cc21", "note": "(stereo not given)", "Potency": "18700 nM (active)"},
      {"molecule": "COc1cccc2c1C(=O)c1c(O)c3c(c(O)c1C2=O)C[C@@](O)(C(=O)CO)C[C@@H]3O[C@H]1C[C@H](N)[C@H](OC2CCCCO2)[C@H](C)O1", "note": "(stereo not given in full)", "Potency": "3.7 nM (active)"},
      {"molecule": "NC(=O)Nc1cc(-c2ccc(CN3CCOCC3)cc2)sc1C(N)=O", "Potency": "187 nM (active)"},
      {"molecule": "CC(C)C[C@H](NC(=O)CNC(=O)c1cc(Cl)ccc1Cl)B1OC(=O)CC(CC(=O)O)(C(=O)O)O1", "note": "(stereo not given in full)", "Potency": "332 nM (active)"},
      {"molecule": "CC(=O)OCC(=O)[C@@]1(O)CC[C@H]2[C@@H]3CCC4=CC(=O)CC[C@]4(C)[C@@H]3C(=O)C[C@@]21C", "viability (percent of control)": "122%"},
      {"molecule": "CN1CCCN(C(=O)c2cccc(-c3ccc(C=C4C(=O)Nc5ccc(Cl)cc54)o3)c2)CC1", "Potency": "18700 nM (active)"},
      {"molecule": "C=C[C@@H]1CN2CCC1C[C@H]2[C@H](O)c1ccnc2ccc(OC)cc12", "note": "(stereo not given in full)", "viability (percent of control)": "104%"},
      {"molecule": "C=C(C)[C@@H]1CC[C@]2(C(=O)O)CC[C@]3(C)[C@H](CC[C@@H]4[C@@]5(C)CC[C@H](O)C(C)(C)[C@@H]5CC[C@]43C)[C@@H]12", "viability (percent of control)": "121%"},
      {"molecule": "Nc1ncn([C@@H]2O[C@H](CO)[C@@H](O)[C@@H]2O)c(=O)n1", "Potency": "4690 nM (active)"},
      {"molecule": "CN[C@@H]1C[C@H]2O[C@@](C)([C@H]1OC)n1c3ccccc3c3c4c(c5c6ccccc6n2c5c31)C(=O)N[C@H]4O", "Potency": "187 nM (active)"},
      {"molecule": "NC(=O)c1cccc(-c2cccc(OC(=O)NC3CCCCC3)c2)c1", "viability (percent of control)": "122%"},
      {"molecule": "CCc1ccc(C(=O)Nc2cc(CN3CCN(C)CC3)cc(C(F)(F)F)c2)cc1C#Cc1cnc2ccnn2c1", "Potency": "14800 nM (active)"},
      {"molecule": "O=[N+]([O-])c1cn2c(n1)OC[C@@H](OCc1ccc(OC(F)(F)F)cc1)C2", "Potency": "8330 nM (active)"},
      {"molecule": "CN[C@H](CC(C)C)C(=O)N[C@H]1C(=O)N[C@@H](CC(N)=O)C(=O)N[C@@H]2C(=O)N[C@H]3C(=O)N[C@H](C(=O)N[C@H](C(=O)O)c4cc(O)cc(O)c4-c4cc3ccc4O)[C@H](O)c3ccc(c(Cl)c3)Oc3cc2cc(c3O[C@@H]2O[C@H](CO)[C@@H](O)[C@H](O)[C@@H]2O[C@H]2C[C@](C)(N)[C@H](O)[C@H](C)O2)Oc2ccc(cc2Cl)[C@H]1O", "viability (percent of control)": "115%"},
      {"molecule": "COc1cc(N2CCC(C(N)=O)CC2)ccc1Nc1nc(N)c(Cl)c(Nc2ccccc2S(=O)(=O)C(C)C)n1", "Potency": "6620 nM (active)"},
      {"molecule": "C[C@@H](Oc1ccc2[nH]nc(C=Cc3cnn(CCO)c3)c2c1)c1c(Cl)cncc1Cl", "Potency": "264 nM (active)"},
      {"molecule": "CS(=O)(=O)N1CCc2c(-c3cnc(N)nc3)nc(N3CCOCC3)nc21", "Potency": "296 nM (active)"},
      {"molecule": "CC(C)Oc1ccc(C(=O)N[C@H](CNC(=O)CN(C)C)Cc2ccc(-c3cn4cccc([C@H](C)O)c4n3)cc2)cc1Cl", "Potency": "4.2 nM (active)"},
      {"molecule": "OCc1ccccc1O[C@@H]1O[C@H](CO)[C@H](O)[C@H](O)[C@H]1O", "viability (percent of control)": "143%"},
      {"molecule": "COc1cc(C(=O)NC2CCN(C)CC2)ccc1Nc1ncc2c(n1)N(C1CCCC1)CCC(=O)N2C(C)C", "Potency": "2350 nM (active)"},
      {"molecule": "CC1(C)O[C@@H]2C[C@H]3[C@@H]4CCC5=CC(=O)C=C[C@]5(C)[C@@H]4[C@@H](O)C[C@]3(C)[C@]2(C(=O)CO)O1", "viability (percent of control)": "117%"},
      {"molecule": "CC(C(C)N1CC(=O)NC(=O)C1)N1CC(=O)NC(=O)C1", "note": "(stereo not given)", "viability (percent of control)": "21.7%"},
      {"molecule": "Cc1cc(-c2nnc3n2CCCCC3)c(C)n1-c1ccccc1", "Potency": "18700 nM (active)"}
    ]}
  ]
}
